# According to the supplement of paper PMC8728848:
# The full list was thinned out, with the strongest signals kept by preference.
# B1: RsaA-N-term (Caulobacter crescentus), P35828 (protein)
# chain: MAYTTAQLVTAYTNANLGKAPDAATTLTLDAYATQTQTGGLSDAAALTNTLKLVNSTTAVAIQTYQFFTGVAPSAAGLDFLVDSTTNTNDLNDAYYSKFAQENRFINFSINLATGAGAGATAFAAAYTGVSYAQTVATAYDKIIGNAVATAAGVDVAAAVAFLSRQANIDYLTAFVRANTPFTAAADIDLAVKAALIGTILNAATVSGIGGYATATAAMINDLSDGALSTDNAAGVNLFTAYPSSGVSGSTLSLTTGTDTLTGTANNDTFVAGEVAGDGSGWSHPQFEKGG
# Experiments:
# Assay in all cases: glycan array binding signal (z-score within array); higher = stronger binding
# Settings in all cases: glycan notation: IUPAC condensed, linker removed
# [1] = molecular target: Fuc(a1-2)Gal(b1-4)Fuc(a1-3)]GlcNAc(b1-2)Man(a1-3)[Fuc(a1-2)Gal(b1-4)[Fuc(a1-3)]GlcNAc(b1-2)Man(a1-6)]Man(b1-4)GlcNAc(b1-4)GlcNAc
# Procedure, shortened: (§1)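 Columns mapping to the same glycan were averaged after glycan names were converted to IUPAC-condensed notation. The data come from 3228 arrays in the Consortium for Functional Glycomics database, limited to those with an available protein sequence. Binding is reported as a within-array Z-score averaged across arrays of one protein sequence and across linkers.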
# [2] = molecular target: Fuc(a1-2)Gal(b1-4)GlcNAc(b1-2)Man(a1-3)[Fuc(a1-2)Gal(b1-4)GlcNAc(b1-2)Man(a1-6)]Man(b1-4)GlcNAc(b1-4)[Fuc(a1-6)]GlcNAc
# Procedure, shortened: as §1
# [3] = molecular target: Fuc(a1-2)Gal(b1-4)[Fuc(a1-3)]GlcNAc(b1-2)[Fuc(a1-2)Gal(b1-4)[Fuc(a1-3)]GlcNAc(b1-4)]Man(a1-3)[Fuc(a1-2)Gal(b1-4)[Fuc(a1-3)]GlcNAc(b1-2)Man(a1-6)]Man(b1-4)GlcNAc(b1-4)GlcNAc
# Procedure, shortened: as §1
# [4] = molecular target: Fuc(a1-2)Gal(b1-4)[Fuc(a1-3)]GlcNAc(b1-3)Gal(b1-4)[Fuc(a1-3)]GlcNAc(b1-3)Gal(b1-4)[Fuc(a1-3)]GlcNAc
# Procedure, shortened: as §1
# [5] = molecular target: Fuc(a1-2)Gal(b1-4)[Fuc(a1-3)]GlcNAc(b1-3)GalNAc
# Procedure, shortened: as §1
# [6] = molecular target: Fuc(a1-2)Gal3S(b1-4)GlcNAc
# Procedure, shortened: as §1
# [7] = molecular target: Fuc(a1-2)[Gal(a1-3)]Gal(b1-3)GalNAc
# Procedure, shortened: as §1
# [8] = molecular target: Fuc(a1-2)[Gal(a1-3)]Gal(b1-3)GlcNAc(b1-2)Man(a1-3)[Fuc(a1-2)[Gal(a1-3)]Gal(b1-3)GlcNAc(b1-2)Man(a1-6)]Man(b1-4)GlcNAc(b1-4)[Fuc(a1-6)]GlcNAc
# Procedure, shortened: as §1
# [9] = molecular target: Fuc(a1-2)[Gal(a1-3)]Gal(b1-4)GlcNAc
# Procedure, shortened: as §1
# [10] = molecular target: Fuc(a1-2)[Gal(a1-4)]Gal(b1-4)GlcNAc
# Procedure, shortened: as §1
# [11] = molecular target: Fuc(a1-2)[GalNAc(a1-3)]Gal(b1-4)GlcNAc(b1-3)Gal(b1-4)GlcNAc(b1-3)Gal(b1-4)GlcNAc
# Procedure, shortened: as §1
# [12] = molecular target: Gal(b1-3)GalNAc(b1-4)[Neu5Ac(a2-3)]Gal(b1-4)Glc
# Procedure, shortened: as §1
# [13] = molecular target: Gal(b1-3)[Neu5Ac(b2-6)]GalNAc
# Procedure, shortened: as §1
# [14] = molecular target: Gal(b1-4)GlcNAc(b1-2)Man(a1-3)[Gal(b1-4)GlcNAc(b1-2)Man(a1-6)][GlcNAc(b1-4)]Man(b1-4)GlcNAc(b1-4)[Fuc(a1-6)]GlcNAc
# Procedure, shortened: as §1
# [15] = molecular target: Gal(b1-4)GlcNAc(b1-3)Gal(b1-4)GlcNAc(b1-2)Man(a1-3)[Gal(b1-4)GlcNAc(b1-3)Gal(b1-4)GlcNAc(b1-2)Man(a1-6)]Man(b1-4)GlcNAc(b1-4)GlcNAc
# Procedure, shortened: as §1
# [16] = molecular target: Gal(b1-4)GlcNAc(b1-3)Gal(b1-4)GlcNAc(b1-2)Man(a1-3)[Gal(b1-4)GlcNAc(b1-3)Gal(b1-4)GlcNAc(b1-2)Man(a1-6)]Man(b1-4)GlcNAc(b1-4)[Fuc(a1-6)]GlcNAc
# Procedure, shortened: as §1
# Gal3S(b1-3)GalNAc = molecular target: Gal3S(b1-3)GalNAc
# Procedure, shortened: as §1
# [17] = molecular target: Gal3S(b1-3)[Fuc(a1-4)]GlcNAc
# Procedure, shortened: as §1
# Gal6S(b1-3)GlcNAc6S = molecular target: Gal6S(b1-3)GlcNAc6S
# Procedure, shortened: as §1
# Gal6S(b1-4)Glc = molecular target: Gal6S(b1-4)Glc
# Procedure, shortened: as §1
# GalNAc3S(b1-4)GlcNAc3S = molecular target: GalNAc3S(b1-4)GlcNAc3S
# Procedure, shortened: as §1
# Glc(b1-4)Glc = molecular target: Glc(b1-4)Glc
# Procedure, shortened: as §1
# [18] = molecular target: GlcNAc(a1-4)Gal(b1-3)GlcNAc
# Procedure, shortened: as §1
# [19] = molecular target: GlcNAc(a1-4)Gal(b1-4)GlcNAc(b1-3)Gal(b1-4)Glc
# Procedure, shortened: as §1
# [20] = molecular target: GlcNAc(b1-2)[GlcNAc(b1-4)]Man(a1-3)[GlcNAc(b1-4)][GlcNAc(b1-2)[GlcNAc(b1-6)]Man(a1-6)]Man(b1-4)GlcNAc(b1-4)[Fuc(a1-6)]GlcNAc
# Procedure, shortened: as §1
# [21] = molecular target: GlcNAc(b1-3)Gal(b1-4)GlcNAc(b1-2)Man(a1-3)[GlcNAc(b1-3)Gal(b1-4)GlcNAc(b1-2)Man(a1-6)]Man(b1-4)GlcNAc(b1-4)GlcNAc
# Procedure, shortened: as §1
# [22] = molecular target: GlcNAc(b1-3)Gal(b1-4)GlcNAc(b1-3)Gal(b1-4)GlcNAc(b1-2)Man(a1-3)[GlcNAc(b1-3)Gal(b1-4)GlcNAc(b1-3)Gal(b1-4)GlcNAc(b1-2)Man(a1-6)]Man(b1-4)GlcNAc(b1-4)GlcNAc
# Procedure, shortened: as §1
# [23] = molecular target: GlcNAc(b1-3)Gal(b1-4)GlcNAc(b1-3)Gal(b1-4)GlcNAc(b1-3)Gal(b1-4)GlcNAc(b1-2)[GlcNAc(b1-3)Gal(b1-4)GlcNAc(b1-3)Gal(b1-4)GlcNAc(b1-3)Gal(b1-4)GlcNAc(b1-6)]Man(a1-6)[GlcNAc(b1-3)Gal(b1-4)GlcNAc(b1-3)Gal(b1-4)GlcNAc(b1-3)Gal(b1-4)GlcNAc(b1-2)Man(a1-3)]Man(b1-4)GlcNAc(b1-4)[Fuc(a1-6)]GlcNAc
# Procedure, shortened: as §1
# [24] = molecular target: GlcNAc(b1-4)[GlcNAc(b1-6)]GalNAc
# Procedure, shortened: as §1
# [25] = molecular target: Man(a1-3)[Man(a1-6)]Man(b1-4)GlcNAc(b1-4)GlcNAc
# Procedure, shortened: as §1
# [26] = molecular target: Neu5Ac(a2-3)Gal(b1-3)GalNAc(b1-4)[Neu5Ac(a2-3)]Gal(b1-4)Glc
# Procedure, shortened: as §1
# [27] = molecular target: Neu5Ac(a2-3)Gal(b1-3)GalNAc6S
# Procedure, shortened: as §1
# [28] = molecular target: Neu5Ac(a2-3)Gal(b1-3)GlcNAc(b1-2)Man(a1-3)[Neu5Ac(a2-3)Gal(b1-3)GlcNAc(b1-2)Man(a1-6)]Man(b1-4)GlcNAc(b1-4)GlcNAc
# Procedure, shortened: as §1
# [29] = molecular target: Neu5Ac(a2-3)Gal(b1-3)[GlcNAc(b1-6)]GalNAc
# Procedure, shortened: as §1
# [30] = molecular target: Neu5Ac(a2-3)Gal(b1-4)GlcNAc(b1-2)Man
# Procedure, shortened: as §1
# [31] = molecular target: Neu5Ac(a2-3)Gal(b1-4)GlcNAc(b1-3)Gal(b1-4)GlcNAc(b1-3)Gal(b1-4)GlcNAc(b1-2)Man(a1-3)[Neu5Ac(a2-3)Gal(b1-4)GlcNAc(b1-3)Gal(b1-4)GlcNAc(b1-3)Gal(b1-4)GlcNAc(b1-2)Man(a1-6)]GalNAc
# Procedure, shortened: as §1
# [32] = molecular target: Neu5Ac(a2-3)Gal(b1-4)GlcNAc(b1-3)Gal(b1-4)GlcNAc(b1-3)GalNAc
# Procedure, shortened: as §1
# [33] = molecular target: Neu5Ac(a2-3)Gal(b1-4)GlcNAc(b1-3)Gal(b1-4)[Fuc(a1-3)]GlcNAc
# Procedure, shortened: as §1
# [34] = molecular target: Neu5Ac(a2-3)Gal(b1-4)[Fuc(a1-3)]GlcNAc(b1-2)Man
# Procedure, shortened: as §1
# [35] = molecular target: Neu5Ac(a2-6)Gal(b1-4)GlcNAc(b1-2)Man(a1-3)[Neu5Ac(a2-3)Gal(b1-4)GlcNAc(b1-2)Man(a1-6)]Man(b1-4)GlcNAc(b1-4)GlcNAc
# Procedure, shortened: as §1
# [36] = molecular target: Neu5Ac(a2-6)Gal(b1-4)GlcNAc(b1-2)Man(a1-3)[Neu5Ac(a2-6)Gal(b1-4)GlcNAc(b1-2)Man(a1-6)]Man(b1-4)GlcNAc(b1-4)GlcNAc
# Procedure, shortened: as §1
# [37] = molecular target: Neu5Ac(a2-6)Gal(b1-4)GlcNAc(b1-2)Man(a1-6)[GlcNAc(b1-2)Man(a1-3)]Man(b1-4)GlcNAc(b1-4)GlcNAc
# Procedure, shortened: as §1
# [38] = molecular target: Neu5Ac(a2-6)Gal(b1-4)GlcNAc(b1-3)Gal(b1-4)GlcNAc(b1-2)Man(a1-3)[Neu5Ac(a2-6)Gal(b1-4)GlcNAc(b1-3)Gal(b1-4)GlcNAc(b1-2)Man(a1-6)]GalNAc
# Procedure, shortened: as §1
# [39] = molecular target: Neu5Ac(a2-6)Gal(b1-4)GlcNAc(b1-3)Gal(b1-4)GlcNAc(b1-3)[Neu5Ac(a2-6)Gal(b1-4)GlcNAc(b1-3)Gal(b1-4)GlcNAc(b1-6)]GalNAc
# Procedure, shortened: as §1
# Neu5Ac(a2-6)GalNAc = molecular target: Neu5Ac(a2-6)GalNAc
# Procedure, shortened: as §1
# [40] = molecular target: Neu5Ac(a2-6)GalNAc(b1-4)GlcNAc
# Procedure, shortened: as §1
# [41] = molecular target: Neu5Ac(a2-8)Neu5Ac(a2-3)Gal(b1-4)Glc
# Procedure, shortened: as §1
# [42] = molecular target: Neu5Ac(a2-8)Neu5Ac(a2-3)[GalNAc(b1-4)]Gal(b1-4)Glc
# Procedure, shortened: as §1
binder,measurement,setting,value
B1,glycan array binding signal (z-score),[1],5.97
same,glycan array binding signal (z-score),[2],7.05
same,glycan array binding signal (z-score),[3],2.4
same,glycan array binding signal (z-score),[4],-1.26
same,glycan array binding signal (z-score),[5],-0.298
same,glycan array binding signal (z-score),[6],-0.243
same,glycan array binding signal (z-score),[7],-0.328
same,glycan array binding signal (z-score),[8],-0.025
same,glycan array binding signal (z-score),[9],1.14
same,glycan array binding signal (z-score),[10],-0.479
same,glycan array binding signal (z-score),[11],0.016
same,glycan array binding signal (z-score),[12],-0.359
same,glycan array binding signal (z-score),[13],0.215
same,glycan array binding signal (z-score),[14],-0.708
same,glycan array binding signal (z-score),[15],3.15
same,glycan array binding signal (z-score),[16],2.39
same,glycan array binding signal (z-score),Gal3S(b1-3)GalNAc,1.7
same,glycan array binding signal (z-score),[17],-0.524
same,glycan array binding signal (z-score),Gal6S(b1-3)GlcNAc6S,3.01
same,glycan array binding signal (z-score),Gal6S(b1-4)Glc,-0.512
same,glycan array binding signal (z-score),GalNAc3S(b1-4)GlcNAc3S,0.081
same,glycan array binding signal (z-score),Glc(b1-4)Glc,-0.512
same,glycan array binding signal (z-score),[18],0.008
same,glycan array binding signal (z-score),[19],-0.491
same,glycan array binding signal (z-score),[20],0.317
same,glycan array binding signal (z-score),[21],2.18
same,glycan array binding signal (z-score),[22],2.59
same,glycan array binding signal (z-score),[23],0.217
same,glycan array binding signal (z-score),[24],-0.221
same,glycan array binding signal (z-score),[25],0.174
same,glycan array binding signal (z-score),[26],-1.29
same,glycan array binding signal (z-score),[27],0.427
same,glycan array binding signal (z-score),[28],7.19
same,glycan array binding signal (z-score),[29],-1.21
same,glycan array binding signal (z-score),[30],2.51
same,glycan array binding signal (z-score),[31],-0.725
same,glycan array binding signal (z-score),[32],-1.2
same,glycan array binding signal (z-score),[33],-0.112
same,glycan array binding signal (z-score),[34],0.103
same,glycan array binding signal (z-score),[35],2.79
same,glycan array binding signal (z-score),[36],0.398
same,glycan array binding signal (z-score),[37],0.365
same,glycan array binding signal (z-score),[38],-1.33
same,glycan array binding signal (z-score),[39],-0.68
same,glycan array binding signal (z-score),Neu5Ac(a2-6)GalNAc,2.17
same,glycan array binding signal (z-score),[40],-0.593
same,glycan array binding signal (z-score),[41],-0.815
same,glycan array binding signal (z-score),[42],-0.001
